# Measured values taken from PubChem BioAssay (Tox21).
# Inconclusive results are not listed. A call without a number means that no potency is given here. Values without a mark were called inactive. Activity calls are given as the source filed them. Calls come from the whole dose curve; as a rule, active = well fitted cell-killing curve with a large enough effect in the repeat runs; inconclusive = weak or mixed curves, or effect the other way; inactive = flat fitted curve, though single readings scatter.
# Assay: qHTS assay to identify small molecule antagonists of the estrogen receptor alpha (ER-alpha) signaling pathway using the BG1 cell line in the presence of 0.1 nM 17-beta-estradiol - cell viability counter screen (AID 1259241); note: nearly all actives have a fitted effect of over 40% in size
# Details: VM7Luc4E2 (BG1) viability, CellTiter-Fluor protease, 22 h, 0.1 nM estradiol agonist added; series mostly up to 92.4 µM
# Excerpt: National Center for Advancing Translational Sciences [NCATS]
# NIH Chemical Genomics Center [NCGC]
# U.S. Environmental Protection Agency [EPA]
# National Institutes of Environmental Health Sciences [NIEHS]
# National Toxicology Program [NTP]
# U.S. Food and Drug Administration [FDA]
# Estrogen receptor (ER), a member of the nuclear hormone receptor plays an important role in development, metabolic homeostasis and reproduction. Two subtypes of ER, ER-alpha and ER-beta, have similar expression patterns with some uniqueness in both types. Endocrine disrupting chemicals (EDCs) and their interactions with steroid hormone receptors like ER causes disruption of normal endocrine function. Therefore, it is important to understand the effect of environmental chemicals in ER signaling pathway. For identifying ER antagonists, VM7Luc4E2 cell line was used to screen against Tox21 compound libraries.
# VM7Luc4E2 cell line (provided by Denison MS, University of California) endogenously express full-length ER-alpha and is stably transfected with a plasmid containing four estrogen responsive elements (ERE) upstream of a luciferase reporter gene. The current screening for identification of ER-alpha inhibitors against Tox21 compound libraries used lower concentration (0.1 nM) of 17beta-Estradiol as a stimulator. The cytotoxicity of the Tox21 compound libraries against VM7Luc4E2 cell line was tested by measuring live-cell protease activity using CellTiter-Fluor assay in the same wells.
# Tox21 Assay Protocol Summary:
# VM7Luc4E2 cells were cultured in phenol red free assay medium containing 10% charcoal stripped FBS for 5 days prior to the assay. The cells were dispensed at 4,000 cells/well in 4 uL of assay medium into white wall/solid-bottom 1536-well plates (Corning Life Sciences, Corning, NY) using a Multidrop Combi (ThermoFisher Scientific, Waltham, MA) dispenser. After the assay plates were incubated at 37C and 5% CO2 for 24 hr, 23 nL of compounds dissolved in DMSO, positive controls or DMSO only was transferred to the assay plates by a Pintool station (Kalypsys, San Diego, CA). The transfer of compounds was followed by the addition of 1 uL of 0.1 nM (final concentration) agonist (17beta-Estradiol)/assay medium using a Flying Reagent Dispenser (FRD, Aurora Discovery, San Diego, CA). The plates were incubated at 37C and 5% CO2 for 22 hr. For cytotoxicity assay, 1 uL of CellTiter-Fluor reagent (Promega Corporation, Madison, WI) was added to each well using the FRD and after 30 min incubation at 37C and 5% CO2, The fluorescence intensity was measured using ViewLux plate reader (PerkinElmer, Shelton, CT).
# Potency is the fitted concentration of half-maximal effect.
SMILES,"activity change, negative = cytotoxicity",Potency
CN1CCN(CC(=O)N2c3ccccc3C(=O)Nc3cccnc32)CC1,5.03% [at 8.39 µM],
C=C1CC/C=C(\C)CC[C@@H]2[C@@H]1CC2(C)C,,inactive
O=C1CCCC(=O)O1,,inactive
O=C(NCC(O)CO)c1c(I)c(C(=O)NCC(O)CO)c(I)c(N(CCO)C(=O)CO)c1I (stereo not given),,inactive
CCCCCCCCCCl,,inactive
CCC(C)NC(N)=O (stereo not given),,inactive
CN(C)CCOCCO,,inactive
COC(=O)[C@@H]1[C@H]2C[C@H]3c4[nH]c5ccccc5c4CCN3C[C@@H]2CC[C@@H]1O,,inactive
C[C@H](N)[C@H](O)c1cccc(O)c1,,inactive
COc1ccc(Br)c(C)c1,,inactive
COc1cc(C(=S)N2CCOCC2)cc(OC)c1OC,,inactive
O=C1c2ccccc2C(=O)N1CCl,,inactive
CC(C)C[C@H](NC(=O)CNC(=O)[C@H](Cc1ccc(O)cc1)NC(=O)[C@H](CO)NC(=O)[C@H](Cc1c[nH]c2ccccc12)NC(=O)[C@H](Cc1cnc[nH]1)NC(=O)[C@@H]1CCC(=O)N1)C(=O)N[C@@H](CCCN=C(N)N)C(=O)N1CCC[C@H]1C(=O)NCC(N)=O (stereo in doubt),,inactive
C=C(C)C(=O)OCCOP(=O)(O)OCCOC(=O)C(=C)C,,inactive
CC(=O)OC(C)OC(=O)C(C)c1ccc(-c2ccccc2)c(F)c1 (stereo not given),,inactive
NS(=O)(=O)c1ccc(NC(=O)CCC(=O)O)cc1,,inactive
NCCN1CCOCC1,,inactive
CCCCCCN,,inactive
O=C(O)C(=O)Cc1ccccc1,,inactive
On1nnc2ccccc21,,inactive

SMILES,"activity change, negative = cytotoxicity",Potency
CNS(=O)(=O)CCc1ccc2[nH]cc(C3CCN(C)CC3)c2c1,,inactive
CC(COC(C)(C)C)OCCCO (stereo not given),,inactive
CC(=O)/C=C/C1C(C)=CCC(C)C1(C)C (stereo not given),,inactive
CC1(CO)CN(c2ccccc2)NC1=O (stereo not given),,inactive
C=COCCOCCOCCOC=C,,inactive
Cc1cccc(C)c1OCC(C)N (stereo not given),,inactive
CCOCCOC(=O)/C=C/c1ccc(OC)cc1,,inactive
Cc1ccsc1/C=C/C1=NCCCN1C,,inactive
ClCCCl,,inactive
CC(C)C(=O)OCc1cccc(OC(=O)[C@@H]2N3C(=O)[C@@H](NC(=O)Cc4ccccc4)[C@H]3SC2(C)C)c1,,inactive
O=C(Nc1ccc(Cl)c(Cl)c1)C1CC1,,inactive
COc1cc(NS(=O)(=O)c2ccc(N)cc2)nc(OC)n1,,inactive
COc1cc(N)ccc1C,,inactive
Nc1ccc([N+](=O)[O-])c(N)c1,,53.1 µM (active)
COc1ccc(OC)c(Cl)c1,,inactive
OCCCCC(O)CO (stereo not given),,inactive
OCCC(F)(F)C(F)(F)C(F)(F)C(F)(F)C(F)(F)C(F)(F)C(F)(F)C(F)(F)F,,inactive
OC[C@H](Cc1cccc(O)c1)[C@H](CO)Cc1cccc(O)c1,,inactive
O=P(O)(O)OP(=O)(O)O,,inactive
Oc1cn2c(n1)Nc1ccc(Cl)c(Cl)c1C2,0.999% [at 19 µM],
